This passage reports PBM binding z-score results from the supplement of paper PMC6555819.

The test has as its system VDR:RXRa (NR concentration 270 nM, RXRa partner concentration 90 nM). As to the kind of experiment: PBM binding z-score (relative to random genomic background probes); higher = stronger binding; sequences stand for … in GC…GCGATTGACAGCGTAGAATGAAGG
On the procedure:
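Protein-binding microarray (Agilent 4x180K custom design, double-stranded 60-nt probes: 5' GC cap, 34-nt variable region, 24-nt constant primer region; full probe sequence given). Purified or IVT nuclear receptor:RXRα heterodimers (3:1 NR:RXRα, mostly 270:90 nM) or homodimers were incubated for 1 h in PBS with 2% milk and no ligand, then detected with Alexa488 antibodies. Fluorescence from o1-orientation probes (~5 replicates averaged) was converted to z-scores against 500 random hg19 background probes. Variable regions are seed direct-repeat (DR0–DR5) sites, all their single-nucleotide variants and half-site ablations.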
For ACAGACAGGTGAGTGAAGATAACTCAGCTGGACG, the PBM binding z-score is -0.413.

Sequence TCATATAGGTAAATGTTAGGTGAAAGTCCGATCT displayed a PBM binding z-score of 1.23. In the case of CGTCCAAAGTCAAGGTCAGTGAAAGAGACTCGAA it was 2.11; in that of TAGTCTAGGTCATTCAGGGGCCAGTATAGAAAGC, 3.15; in that of TCTCGGAGGACACGAAAGGTCAGATCTCGACATC, 3.38. On to TCATATAGGTAATACAGGCGAAAGTCGGCATCTA, for which the PBM binding z-score came out at 0.97. In the case of ACTATTAGTTGAGACGAGGACAACCGATAGGTTG it was 0.286; in that of TCTAGCAGGCCAGAGGGTCAGTCAAGAGGTACGG, 0.113.

AGAATGAGCTTATTAAGATCAGGGAATTGCGGTC: the PBM binding z-score was -0.43. Next, TTACCAAGGTGAAGGTCGTTGAACCCTCTGTAGA: 3.04. Consider ACTCTTAGTTGAGACGAGGGCAACCGATAGGTTG, for which the PBM binding z-score was 0.492. Consider ACTAGTTGGTCAGCGGAGGTCACACACAATTCGG, for which the PBM binding z-score turned out to be 3.98. In the case of TCTCGGAGGACACGAAAGTTCAGAGCTCGACATC it was 2.25; in that of CCTAGTTGGTCAAGTTCACACACGCTATAGGTAC, 3.96; in that of CAAACTAGGTCAATAGGTCAAAGTCCGCTTCCCG, 4.64. In the case of CCGACTGGGGCTTAAGGTTACCATAAGCCAGCCC it was -0.156; in that of GAGACTGGGGCATCAGCAGGTTACCATAACTTAA, 0.317; in that of CGTACTGGGCCAAAAAGGTCATTGATGCCGATAA, 5.04.

As to ATACCAGGGTGATCGTGAGGTCGTTGATACTAAC, the PBM binding z-score was found to be 3.22.

As to CAGTCTAGGTCAGGGCCAGTATAGGAGGAACGTT, the PBM binding z-score was 0.403.

CCTACTGTGCCACGAAAGGTCATTGATTCAGTGA displayed a PBM binding z-score of 4.38. As to CTACCAAGGTGAACAAGGTCGTTCATTACTATTC, the PBM binding z-score stood at 6.53. Next, TCTTGTAGATCAGCGGGTTAAGAAAGCTGGCCAA: 0.539. In the case of CTCGAAAGGTCGTGCTCAGGTGGGTATACCAAAC it was 3.24.

Sequence CCTTACGGGTCACTCCACGTTATAGCATCGGAGT displayed a PBM binding z-score of 2.65. In the case of ACAGACAGGTGGTGAAGGTAACTCAGGCTATCAT it was -0.0297; in that of CGTCCAAGGTCAATGCTAGGTCAGTAAAAGCATT, 4.76. In the case of GGAACGCGGGCAAAGTTGATAGCATCTGTCGACG it was -0.564. In the case of ACTAGCAGGCCAAGTTTGAGTCACTCAAACAAAG it was -0.614; in that of CCTGCTAGGTCAATGGTCAGCAAAAGCAGCTCGC, 0.941. The sequence TAATATAGGTAAACAGGTGAAAGTCCGTAAGTTA returned a PBM binding z-score of 1.19. Next, TCTATTAGTGGAAGGGCAACCGACGAGTCCGTTT: 0.969.

For the sequence CAGCCTAGGCCAGGGCCAGTATAGGAGGAACGTT, the PBM binding z-score is -1. Next, GCACGGAGGACAAGGTCAGAGCTTTGTCCGTAGA: 1.34; AGAACGAAGGCAATGAGTTGATAGCACGGGTGGC: 0.485; AGAACGAGGGCAATGAATTGATAGCACGGGTGGC: 0.305. Next, CCTAGTTGGTCAGGAGGTCACAGACCGGATATGA: 3.64; TCGAGTAGGTTAGGGACATTCAGAATGGCGTCGA: -0.0636. As to TAGCCTAGGTCAGATCGGGCCTGTATACGCTATA, the PBM binding z-score was 0.0712. In the case of ACTTCCGGGTCAACGAGGTTATAGCACGCGTATA it was 7.62.
